PubChem BioAssay (Tox21)
Values without a mark were called inactive. Activity calls are given as the source filed them. Calls come from the whole dose curve; as a rule, active = well fitted curve in the direction sought with a large enough effect in the repeat runs; inconclusive = weak or mixed curves; inactive = flat fitted curve, though single readings scatter. Non-standard residues stand in square brackets, D forms with d. Residues, ends and D or L forms follow the SMILES beside them. Orn = NCCC[C@H](N)C(=O)O

Experiment: qHTS assay to test for compound auto fluorescence at 590 nm (red) in HEK293 cell free culture (AID 720683)
Conditions: cell-free medium autofluorescence, Ex540/Em590 red; series mostly up to 46 µM; fluorescence, % of fluorescent control: at the top concentration
Excerpt: U.S. Tox21 Program National Center for Advancing Translational Sciences [NCATS] NIH Chemical Genomics Center [NCGC] U.S. Environmental Protection Agency [EPA] National Institutes of Environmental Health Sciences [NIEHS] National Toxicology Program [NTP] U.S. Food and Drug Administration [FDA] Tox21 Assay Overview: Compound auto fluorescence often interferes with screening of the compound library against various biological targets and signaling pathways. Some of these compounds may have fluorophoric properties. Such properties may interfere with the assay outputs resulting in false positives and/or negatives. To decrease such complications and ensure the compound activities are relevant in terms of biological response, the Tox21 10K compound library was screened for auto fluorescence. From the fluorophores used as reporter signals in our screening assays, the auto fluorescence equivalencies of compounds against three fluorophores have been evaluated: Triamterene, Fluorescein and Rose Bengal sodium for blue, green and red fluorescence, respectively. The fluorescence intensities were measured using Excitation/Emission wavelengths at 405/460nm, 485/535nm and 540/590nm for blue, green and red labels, respectively. This assay includes the red fluorescence data.
Tox21 Assay Protocol Summary: 5 uL of culture medium (DMEM containing 10% FBS) per well was dispensed into black wall/clear bottom 1536-well plates using a Multidrop Combi Dispenser (ThermoFisher Scientific, Waltham, MA). After 23 nL compound or DMSO vehicle was transferred into assay plate by a pintool work station (Kalypsys, San Diego, CA), fluorescence intensities in the assay plates were measured by an Envision (PerkinElmer, Shelton, CT) plate reader using three labels for measuring blue, green and red fluorescence at […] 460, 535 and 590nm respectively.
% is set by controls: 0 for no effect and ±100 for the full control effect.

Structure (SMILES) | fluorescence, % of fluorescent control | outcome
CSCCC(N)C(=O)O (stereo not given) | -0.165% | 
C[N+](C)(C)CCOP(=O)(O)OP(=O)([O-])OC[C@H]1O[C@@H](n2ccc(N)nc2=O)[C@H](O)[C@@H]1O |  | inactive
C[N+]1(CCCCC[N+]2(C)CCCC2)CCCC1 | -0.658% | 
C[Se]CC[C@H](N)C(=O)O | -0.615% | 
CCC(C)(C)c1ccc(CC(C)CN2C[C@@H](C)O[C@@H](C)C2)cc1 (stereo not given in full) | 0.33% | 
CC(C)C[C@H](NC(=O)[C@@H](COC(C)(C)C)NC(=O)[C@H](Cc1ccc(O)cc1)NC(=O)[C@H](CO)NC(=O)[C@H](Cc1c[nH]c2ccccc12)NC(=O)[C@H](Cc1cnc[nH]1)NC(=O)[C@@H]1CCC(=O)N1)C(=O)N[C@@H](CCCN=C(N)N)C(=O)N1CCC[C@H]1C(=O)NNC(N)=O |  | inactive
CCCCCCOC(=O)c1cccnc1 | 0.0382% | 
CCOc1ccc(S(=O)(=O)O)c2cccnc12 | -0.52% | 
CCCCC[C@H](O)/C=C/[C@@H]1[C@@H](C/C=C\CCCC(=O)O)[C@@H](O)C[C@H]1O |  | inactive
NCc1cccc(C2CCN(C(=O)c3ccc(C#Cc4ccccc4F)o3)CC2)c1 | -0.0605% [at 91.3 µM] | 
Cc1cnc(C(=O)O)c[n+]1[O-] |  | inactive
CC[C@H]1OC(=O)C[C@@H](O)[C@H](C)[C@@H](O[C@@H]2O[C@H](C)[C@@H](O)[C@H](N(C)C)[C@H]2O)[C@@H](CCN2C[C@H](C)C[C@H](C)C2)C[C@@H](C)C(=O)/C=C/C(C)=C/[C@@H]1CO[C@@H]1O[C@H](C)[C@@H](O)[C@@H](OC)[C@H]1OC | 0.027% | 
OCCCNc1ccccc1 | -0.0103% | 
c1ccc(-c2ccc(C(c3ccccc3)n3ccnc3)cc2)cc1 (stereo not given) | -0.633% | 
CCN1\C(=C/C=C/C=C/c2sc3ccccc3[n+]2CC)Sc2ccccc21 |  | inactive
NC(=O)[C@@H]1C[C@]2(NC(=O)NC2=O)c2cc(F)ccc2O1 | -0.0911% | 
c1ccc2cc3c4ccccc4c4ccccc4c3cc2c1 | -0.0765% [at 91.3 µM] | 
N[C@@H](Cc1cnc[nH]1)C(=O)O | 0.0454% | 
Cc1cccc(C)c1NC(=O)C1CCCCN1C (stereo not given) | 0.0019% | 
CC(C)C[C@@H]1NC(=O)[C@H](CCCN)NC(=O)[C@H](C(C)C)NC(=O)[C@@H]2CCCN2C(=O)[C@@H](Cc2ccccc2)NC(=O)[C@H](CC(C)C)NC(=O)[C@H](CCCN)NC(=O)[C@H](C(C)C)NC(=O)[C@@H]2CCCN2C(=O)[C@@H](Cc2ccccc2)NC1=O (cyclo(V[Orn]L[dF]PV[Orn]L[dF]P)) | -0.0918% | 

Structure (SMILES) | fluorescence, % of fluorescent control | outcome
COc1cc2c(cc1O)CCN[C@]21CS[C@@H]2c3c(OC(C)=O)c(C)c4c(c3[C@H](COC1=O)N1[C@@H]2[C@H]2c3c(cc(C)c(OC)c3O)C[C@@H]([C@@H]1O)N2C)OCO4 |  | inactive
CC(=O)Oc1cc(C(F)(F)F)ccc1C(=O)O | -0.167% [at 18.6 µM] | 
C(=C\c1ccncc1)/c1ccccc1 |  | inactive
NC[C@@H]1CC[C@@H](N)[C@@H](O[C@H]2[C@H](O)[C@@H](O[C@H]3O[C@H](CO)[C@@H](O)[C@H](N)[C@H]3O)[C@H](N)C[C@@H]2N)O1 | 0.216% | 
NC(=O)C1c2ccccc2CCc2ccccc21 | 0.0819% | 
C[C@H]1O[C@@H](O[C@H]2CC[C@@]3(C)[C@H](CC[C@@H]4[C@@H]3C[C@@H](O)[C@]3(C)[C@@H](C5=CC(=O)OC5)CC[C@]43O)C2)C[C@H](O)[C@@H]1O[C@H]1C[C@H](O)[C@H](O[C@H]2C[C@H](O)[C@H](O[C@@H]3O[C@H](CO)[C@@H](O)[C@H](O)[C@H]3O)[C@@H](C)O2)[C@@H](C)O1 | -0.503% | 
CCCCC/C=C\C=C\C(=O)OCC | -0.517% [at 95.7 µM] | 
CCc1cn([C@H]2C[C@H](O)[C@@H](CO)O2)c(=O)[nH]c1=O | -0.276% | 
CCCCCCCC[N+](C)(C)CCCCCCCC |  | inactive
COC1[C@@H](O[C@@H]2O[C@H](C)[C@@H](O[C@H]3C[C@@](C)(O)[C@H](OC(=O)CC(C)C)[C@H](C)O3)[C@H](N(C)C)[C@H]2O)[C@@H](CC=O)C[C@@H](C)[C@@H](O)/C=C/C=C/C[C@@H](C)OC(=O)C[C@H]1OC(C)=O (stereo not given in full) | 0.0132% [at 18.6 µM] | 
CN[C@@H]1[C@@H](O[C@H]2O[C@H](CO)[C@@H](N)[C@H](O)[C@H]2O)O[C@H]2C[C@@H](N)[C@@H](O[C@H]3[C@H](O)[C@@H](O)[C@H](N)C[C@@H]3N)O[C@@H]2[C@@H]1O | -0.0916% [at 18.6 µM] | 
CC[C@@H](C(=O)[C@@H](C)[C@@H](O)[C@H](C)CCc1ccc(C)c(O)c1C(=O)O)[C@H]1O[C@](CC)([C@H]2CC[C@](O)(CC)[C@H](C)O2)C[C@@H]1C | -0.0603% | 
CCC[C@@H]1C[C@@H](C(=O)N[C@@H]([C@H]2O[C@H](SC)[C@H](OP(=O)(O)O)[C@@H](O)[C@H]2O)[C@H](C)Cl)N(C)C1 |  | inactive
c1ccc(-n2cnnn2)cc1 | -0.615% | 
NC(=O)CC[C@@H]1NC(=O)[C@H](Cc2ccccc2)NC(=O)[C@H](Cc2ccc(O)cc2)NC(=O)[C@@H](N)CSSC[C@@H](C(=O)N2CCC[C@H]2C(=O)N[C@@H](CCCN=C(N)N)C(=O)NCC(N)=O)NC(=O)[C@H](CC(N)=O)NC1=O |  | inactive
O=C(O)C[C@H](O)C[C@H](O)/C=C/c1c(C2CC2)nc2ccccc2c1-c1ccc(F)cc1 | 0.0231% | 
CO/N=C(\C(=O)N[C@@H]1C(=O)N2C(C(=O)O)=C(COC(C)=O)CS[C@H]12)c1csc(N)n1 (stereo in doubt) | 0.198% | 
O=P(O)(O)CP(=O)(O)O | 0.746% | 
CCOC(=O)[C@H](CCc1ccccc1)N[C@@H](C)C(=O)N1[C@H](C(=O)O)C[C@H]2CCCC[C@@H]21 |  | inactive
SC1CCCCC1 | 0.0081% [at 95.7 µM] | 
